Measurements from the supplement of paper PMC12645437, “Orthogonal IMiD-Degron Pairs Induce Selective Protein Degradation in Cells” (ACS Chemical Biology, 2025).
The full ranking holds about 8,300 sequences; the median of “log2 fold change of degron read counts, EGFP-low vs EGFP+ sorted cells (limma voom), compound-induced degradation” is about -1.1, and the highest 2% start at about 3.2. For the sample, the highest values were picked, then their nearest neighbours and some sequences at random.

T1: CRBN, Q96SW2
T1 chain: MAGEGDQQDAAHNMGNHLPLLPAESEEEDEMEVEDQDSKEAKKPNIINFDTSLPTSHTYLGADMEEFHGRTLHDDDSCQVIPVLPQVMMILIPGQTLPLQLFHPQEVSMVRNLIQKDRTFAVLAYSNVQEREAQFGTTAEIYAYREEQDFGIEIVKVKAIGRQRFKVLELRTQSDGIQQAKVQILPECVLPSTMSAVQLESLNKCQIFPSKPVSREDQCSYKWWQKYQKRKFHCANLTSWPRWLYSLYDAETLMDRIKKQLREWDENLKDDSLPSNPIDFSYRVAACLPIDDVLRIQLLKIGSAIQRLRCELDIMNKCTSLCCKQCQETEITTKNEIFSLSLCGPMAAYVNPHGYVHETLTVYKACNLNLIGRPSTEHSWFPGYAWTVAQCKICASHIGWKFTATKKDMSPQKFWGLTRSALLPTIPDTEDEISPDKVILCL


Target: T1, CRBN, Q96SW2
Experiment: log2 fold change of degron read counts, EGFP-low vs EGFP+ sorted cells (limma voom), compound-induced degradation; higher = more compound-induced degradation of the degron-EGFP fusion; degrons are variants of IKZF1/3 zinc finger 2; compound dose not given here
Settings: Jurkat, 18 h
Protocol: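 Pooled library of 8380 IKZF3 ZF2 degron mutants (positions 146-167 varied within the IKZF3 130-189 degron; only the varied core is printed, flanks not printed) fused to EGFP with IRES-mCherry, lentivirally expressed in Jurkat cells. mCherry+ cells were treated with one IMiD compound for 18 h (dose not stated) and FACS-sorted into EGFP-low and EGFP+ populations. Degron sequences were counted by NGS, and log2FC (EGFP-low vs EGFP+) was estimated by limma voom over 3 biological replicates.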

[1] = compound: compound 19 (5-tert-butyl-thalidomide)
[2] = compound: compound 22 (5-morpholino-thalidomide)
[3] = compound: compound 33 (diphenyl IMiD analogue)
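Also: pooled lentiviral library of zinc finger degron-EGFP fusions in mCherry-positive Jurkat cells, FACS-sorted after compound exposure, with degron abundance counted by next-generation sequencing.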

| Sequence | log2 fold change of degron read counts [1] | log2 fold change of degron read counts [2] | log2 fold change of degron read counts [3] | log2 fold change of degron read counts (compound: thalidomide) |
| --- | --- | --- | --- | --- |
| FRCDQCGAHFTQKGNLLRHIKL [46F_47R_49D_50Q_52G_53A_54H_55F_67L_, Q9UKT9] | -2.76 | -2.89 | -2.01 | -2.48 |
| FKCEICGAEFTQKGNLLRHIKL [46F_47K_49E_50I_52G_53A_54E_55F_67L_, Q9UKT9] | -0.284 | -2.59 | -3.54 | -0.121 |
| FCCNICGARFTQKGNLLRHIKL [46F_47C_49N_50I_52G_53A_54R_55F_67L_, Q9UKT9] | 1.4 | 1.76 | 0.552 | 1.57 |
| FECDICGAPFTQKGNLLRHIKL [46F_47E_49D_50I_52G_53A_54P_55F_67L_, Q9UKT9] | 1.27 | -1.62 | -0.0281 | 0.305 |
| FGCDICGAPFTQKGNLLRHIKL [46F_47G_49D_50I_52G_53A_54P_55F_67L_, Q9UKT9] | 0.329 | -0.821 | -1.38 | -1.4 |
| FMCDICGAPFTQKGNLLRHIKL [46F_47M_49D_50I_52G_53A_54P_55F_67L_, Q9UKT9] | 2.71 | 3.25 | 3.03 | 1.89 |
| FRCDICGAPFTQKGNLLRHIKL [46F_47R_49D_50I_52G_53A_54P_55F_67L_, Q9UKT9] | 3.17 | 3.53 | 3.32 | 3.52 |
| FNCDICGAPFTQKGNLLRHIKL [46F_47N_49D_50I_52G_53A_54P_55F_67L_, Q9UKT9] | 2.68 | 1.25 | -0.682 | -0.153 |
| FKCDICGAPFTQKGNLLRHIKL [46F_47K_49D_50I_52G_53A_54P_55F_67L_, Q9UKT9] | 1.21 | 0.288 | -1.35 | 1.02 |
| FTCDICGAPFTQKGNLLRHIKL [46F_47T_49D_50I_52G_53A_54P_55F_67L_, Q9UKT9] | 2.1 | 2.86 | 1.41 | 1.93 |
| FLCDICGAPFTQKGNLLRHIKL [46F_47L_49D_50I_52G_53A_54P_55F_67L_, Q9UKT9] | 1.62 | 2.15 | 2.03 | 1.99 |
| FDCDICGAPFTQKGNLLRHIKL [46F_47D_49D_50I_52G_53A_54P_55F_67L_, Q9UKT9] | 0.272 | -1.45 | -1.51 | -0.767 |
| FICDICGAPFTQKGNLLRHIKL [46F_47I_49D_50I_52G_53A_54P_55F_67L_, Q9UKT9] | 1.26 | 3.46 | 2.32 | 2.47 |
| FACDICGAPFTQKGNLLRHIKL [46F_47A_49D_50I_52G_53A_54P_55F_67L_, Q9UKT9] | 3.46 | 1.66 | -0.501 | 0.383 |
| FSCDICGAPFTQKGNLLRHIKL [46F_47S_49D_50I_52G_53A_54P_55F_67L_, Q9UKT9] | 2.36 | 1.62 | 0.275 | 0.668 |
| FSCDVCGAEFTQKGNLLRHIKL [46F_47S_49D_50V_52G_53A_54E_55F_67L_, Q9UKT9] | -0.733 | -1.36 | -1.13 | -1.96 |
| FNCNICGANFTQKGNLLRHIKL [46F_47N_49N_50I_52G_53A_54N_55F_67L_, Q9UKT9] | 0.662 | -0.0154 | -0.393 | -0.94 |
| FGCDQCGARFTQKGNLLRHIKL [46F_47G_49D_50Q_52G_53A_54R_55F_67L_, Q9UKT9] | -1.28 | -2.53 | -2.52 | -1.78 |
| FKCEICGRWFTQKGNLLRHIKL [46F_47K_49E_50I_52G_53R_54W_55F_67L_, Q9UKT9] | -2.8 | -3.25 | -3.01 | -2.58 |
| FWCNQCGRHFTQKGNLLRHIKL [46F_47W_49N_50Q_52G_53R_54H_55F_67L_, Q9UKT9] | -1.56 | -1.46 | -1.56 | -1.55 |
| FACPQCGAVFTQKGNLLRHIKL [46F_47A_49P_50Q_52G_53A_54V_55F_67L_, Q9UKT9] | 0.29 | -1.36 | -0.148 | -1.43 |
| FVCPICGHGFTQKGNLLRHIKL [46F_47V_49P_50I_52G_53H_54G_55F_67L_, Q9UKT9] | -2.33 | -2.2 | -1.88 | -0.905 |
| FLCEQCGAEFTQKGNLLRHIKL [46F_47L_49E_50Q_52G_53A_54E_55F_67L_, Q9UKT9] | -2.34 | -3.65 | -2.09 | -1.63 |
| FQCPQCGAYFTQKGNLLRHIKL [46F_47Q_49P_50Q_52G_53A_54Y_55F_67L_, Q9UKT9] | -1.88 | -1.45 | -0.995 | 1.25 |
| LYCPICGFVCTQKGNLLRHIKL [46L_47Y_49P_50I_52G_53F_54V_55C_67L_, Q9UKT9] | 3.29 | 3.49 | 2.29 | 1.2 |
| LMCPICGFVCTQKGNLLRHIKL [46L_47M_49P_50I_52G_53F_54V_55C_67L_, Q9UKT9] | -0.234 | 0.389 | 2.08 | 1.67 |
| LGCPICGFVCTQKGNLLRHIKL [46L_47G_49P_50I_52G_53F_54V_55C_67L_, Q9UKT9] | 3.04 | 1.82 | 1.33 | 0.747 |
| LTCPICGFVCTQKGNLLRHIKL [46L_47T_49P_50I_52G_53F_54V_55C_67L_, Q9UKT9] | 0.397 | 1.59 | 2.08 | 2.24 |
| LQCPICGFVCTQKGNLLRHIKL [46L_47Q_49P_50I_52G_53F_54V_55C_67L_, Q9UKT9] | 0.325 | 2.16 | 1.88 | 3.76 |
| LCCPICGFVCTQKGNLLRHIKL [46L_47C_49P_50I_52G_53F_54V_55C_67L_, Q9UKT9] | 1.01 | 1.57 | 2.59 | 2.1 |
